# KCNQ2 enhance: potentiators of rat KCNQ2 potassium channel; Potassium voltage-gated channel subfamily KQT member 2 (Rattus norvegicus), O88943; CHO-K1 KCNQ2, FluxOR thallium flux fluorescence; stronger effect = higher value; B-score at 10 µM; actives 0.54% (n = 310,000);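 active = fluorescence ratio B-score at least 3 SD of library B-scores, with initial fluorescence B-score within 3 of them, cut at about 5.3 in these data; same plate scores as AID 2156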;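 note: B-score of peak minus minimum over baseline fluorescence ratio after K+ and Tl+ stimulus; positive B-score means potentiation of KCNQ2 with more thallium influx and brighter signal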
# KCNQ2 inh: rat KCNQ2 potassium channel inhibitors, primary screen, cell-based, CHO-K1, FluxOR thallium flux, B-score. actives 1.1% (n = 310,000). B-score at 10 µM. 20 min; stronger effect = lower value;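 active = fluorescence ratio B-score at most minus 3 library SDs, with starting brightness B-score within 2 library SDs, cut at about -5.5 in these data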
# Kir21 conf inh: mouse Kir2.1 channel blockers, retest, confirmation, cell-based, FluxOR thallium flux, duplicate; Tl flux remaining, % of negative control (stronger effect = lower value), % at 10 µM; AID 2032, 2009; actives 41% (n = 2,300); shares compounds with KCNQ2 enhance; Kir2.1-expressing cells, FluxOR thallium flux fluorescence; stronger effect = lower value;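 active = Primary-screen hit whose thallium flux fell at least 3 control SD below untreated wells in both duplicates, with normal baseline fluorescence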;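 note: 0% = blank wells without stimulus and 100% = stimulated no-compound controls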
# HEK293 Tl flux: alters thallium flux in parental HEK293 cells, Kir2.1 counter-screen; shares compounds with KCNQ2 enhance; FluxOR thallium flux fluorescence; 0% = unstimulated blank wells; FluxOR signal as % of negative control (100 = no effect), % at 10 µM; actives 19% (n = 2,300); AID 2105;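 active = dye signal at least 3 control SD above or below untreated wells in both duplicates, raw fluorescence within 3, either direction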;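 note: percent is based on the flux ratio of peak minus minimum fluorescence over baseline F0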
# CHO-K1 ctr: nonspecific thallium flux increase in parental CHO-K1, confirmation, counter-screen for KCNQ2 potentiator project, cell-based, FluxOR thallium flux, duplicate. activity increase over 3SD of controls, % at 10 µM. actives 43% (n = 1,200). shares compounds with KCNQ2 enhance. parental CHO-K1 cells, FluxOR thallium flux fluorescence; zero = vehicle mean+3SD, 100% = vehicle-minus-blank window;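 active = signal rise of at least 3 SD above the untreated control mean, in both duplicate wells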;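 note: counter screen of KCNQ2 potentiator hits so any rise reflects channel-independent effects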
# KCNQ1 pot spec: human KCNQ1 channel potentiation off-target, confirmation, selectivity assay for KCNQ2 potentiator project, cell-based, CHO, FluxOR thallium flux; shares compounds with KCNQ2 enhance; CHO KCNQ1 stable, FluxOR thallium flux fluorescence; beyond 3SD, as % of vehicle-control signal; activation over 3SD threshold, % at 10 µM; actives 28% (n = 1,200); AID 2283, 2010;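 active = fluorescence ratio rise of at least 3 SD of vehicle wells above their mean, in both replicate wells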;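 note: 0% = vehicle mean plus 3 SD and 100% = vehicle minus unstimulated blank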
# Target sequence (P51787 whole entry, looked up): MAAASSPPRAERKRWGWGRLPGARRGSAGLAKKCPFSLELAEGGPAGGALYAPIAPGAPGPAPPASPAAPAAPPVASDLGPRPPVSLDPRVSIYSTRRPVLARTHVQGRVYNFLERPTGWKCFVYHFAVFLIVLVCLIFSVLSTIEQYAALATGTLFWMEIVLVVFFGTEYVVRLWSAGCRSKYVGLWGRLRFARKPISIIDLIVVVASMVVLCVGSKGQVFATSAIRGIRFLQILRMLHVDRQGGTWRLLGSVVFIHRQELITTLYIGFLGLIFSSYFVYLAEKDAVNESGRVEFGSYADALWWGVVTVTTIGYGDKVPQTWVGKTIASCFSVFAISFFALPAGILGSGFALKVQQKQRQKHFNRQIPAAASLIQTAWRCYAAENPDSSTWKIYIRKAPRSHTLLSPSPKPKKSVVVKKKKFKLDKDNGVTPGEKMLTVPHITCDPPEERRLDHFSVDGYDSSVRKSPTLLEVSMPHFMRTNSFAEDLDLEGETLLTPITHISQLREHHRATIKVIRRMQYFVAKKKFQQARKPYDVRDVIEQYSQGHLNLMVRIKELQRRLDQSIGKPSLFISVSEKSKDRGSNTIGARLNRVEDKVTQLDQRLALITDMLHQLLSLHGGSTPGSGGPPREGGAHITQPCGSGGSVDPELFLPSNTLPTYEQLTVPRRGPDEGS
# KCNQ2 pot confirm: rat KCNQ2 channel potentiators, confirmation, cell-based, CHO, FluxOR thallium flux, duplicate. shares compounds with KCNQ2 enhance. potentiation, less the hit threshold, % at 10 µM. AID 2287, 2010. actives 68% (n = 1,200). CHO-KCNQ2 cells, FluxOR thallium flux fluorescence;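 active = fluorescence ratio rising 3 SD or more over the vehicle control mean in both replicates, plus primary screen hit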;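 note: peak minus minimum thallium fluorescence divided by baseline after K/Tl stimulus; 0% = vehicle mean plus 3 SD and 100% = vehicle minus unstimulated blank difference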
# Kir21 spec: mouse Kir2.1 channel activation off-target, confirmation, selectivity assay for KCNQ2 potentiator project, cell-based, HEK293, FluxOR thallium flux; shares compounds with KCNQ2 enhance; actives 2% (n = 1,200); AID 2345, 2010; HEK293 Kir2.1, FluxOR thallium flux fluorescence; activity over 3SD threshold, % at 10 µM;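 active = fluorescence ratio rise of at least 3 SD above the vehicle-control mean, seen in both replicates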;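 note: 0% = vehicle mean plus 3 SD and 100% = vehicle minus no-stimulus blank window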
# KCNQ2 W236L pot: potentiators of retigabine-insensitive KCNQ2 W236L, mechanism study for KCNQ2 potentiator project, cell-based, rat KCNQ2 W236L, CHO, automated patch clamp; current increase over 3SD of negative controls (%), stronger effect = higher value, % at 25 µM; shares compounds with KCNQ2 enhance; actives 10% (n = 940); automated patch clamp current;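 active = current increase at least 3 SD of the untreated controls above them in both duplicate recordings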
# The depositor's hits bear a star; i = inactive; / = not tested or not shown; + = active, no number. In the library only some 1.6% were active in any assay of this set; here they are far more common.
SMILES,KCNQ2 enhance,KCNQ2 inh,Kir21 conf inh,HEK293 Tl flux,others
CCC(=O)OCC(=O)Nc1ccc(OC)cc1[N+](=O)[O-],/,i,/,/,
CCOc1ccc(NC(=O)CS(=O)(=O)c2cn(CC)c3ccccc23)cc1,1,i,/,/,
Cc1cccc(NC(=O)NCc2ccc3c(c2)OCO3)c1,11*,i,i,i,CHO-K1 ctr=4.1*;KCNQ1 pot spec=-12;KCNQ2 pot confirm=20*;Kir21 spec=-41;KCNQ2 W236L pot=i
CC(C(=O)NCCc1ccccc1)N1c2cccc3cccc(c23)S1(=O)=O (centres undefined),/,i,/,/,
Cc1ccccc1NC(=O)CSc1nc2ccccc2c(=O)n1C,0.07,i,/,/,
Cc1ccc(OCCOC(=O)CN2C(=O)NC3(CCCC3)C2=O)cc1,0.2,i,/,/,
CCN(C(=O)Cn1cnc2cc([N+](=O)[O-])ccc2c1=O)C1CCS(=O)(=O)C1 (centres undefined),0.03,i,/,/,
Cn1nc(C(C)(C)C)c([N+](=O)[O-])c1C(=O)N1CCCCCC1,1.6,i,/,/,
CN1CCN(S(=O)(=O)c2ccc(Br)s2)CC1,0.15,i,/,/,
CC(=O)Nc1ccc(S(=O)(=O)N2c3ccccc3NC(=O)CC2C)c(Cl)c1 (centres undefined),/,i,/,/,
CCNC(=S)Nn1cnc2ccccc21,0.03,i,/,/,
COc1ccc(NC(=O)C2CC3CCC2C3)c(OC)c1 (centres undefined),9.8*,i,i,i,CHO-K1 ctr=69*;KCNQ1 pot spec=58*;KCNQ2 pot confirm=61*;Kir21 spec=-18;KCNQ2 W236L pot=i
O=C(CCC1CCCCC1)Nc1cccc(C(=O)Nc2ccc(C(=O)O)cc2)c1,2.9,i,/,/,
COc1ccc(S(=O)(=O)Nc2c(O)ccc3ccccc23)cc1OC,8*,i,i,i,CHO-K1 ctr=29*;KCNQ1 pot spec=1.9*;KCNQ2 pot confirm=23*;Kir21 spec=-50;KCNQ2 W236L pot=i
CCCCCNC(=O)c1ccc2c(=O)n(CC3CCCO3)c(=O)[nH]c2c1 (centres undefined),6.1*,i,i,i,CHO-K1 ctr=-10;KCNQ1 pot spec=-28;KCNQ2 pot confirm=-12;Kir21 spec=-41
CC(C)[C@H](NC(=O)OC(C)(C)C)c1nnc(S(=O)(=O)Cc2c(F)cccc2Cl)o1,0.91,i,/,/,
CC(CCc1ccccc1)NC(=O)CNC(=S)N(Cc1cccs1)C1CCCC1 (centres undefined),/,i,/,/,
O=C(Cc1ccc(Cl)cc1)Nc1ccc(Br)cc1,3.2,i,/,/,
CC(=O)N(C1CC(C)C(C#N)(C#N)C1(C#N)C#N)N(C)C (centres undefined),24*,i,i,63%*,
OCc1cn(-c2ccccc2)nc1-c1ccc(-c2nn(-c3ccccc3)cc2CO)cc1,0.53,i,/,/,
Cc1ccc(CN2CCSc3ccc(C(=O)NC4CCCC4)cc32)cc1,/,i,/,/,
CC1Cc2cc(S(=O)(=O)N3CCC(C(=O)N4CCN(c5ccccc5F)CC4)CC3)ccc2N1C(=O)C1CC1 (centres undefined),/,i,/,/,
Cc1ccc(OCC(=O)NC2CCS(=O)(=O)C2)c([N+](=O)[O-])n1 (centres undefined),/,i,/,/,
CCC(NC(=S)NCc1ccc(F)cc1)c1ccccc1 (centres undefined),1.3,i,58%*,62%*,
c1ccc(-c2n[nH]c(-c3ccccn3)n2)cc1,14*,i,i,i,CHO-K1 ctr=-10;KCNQ1 pot spec=-15;KCNQ2 pot confirm=48*;Kir21 spec=-21;KCNQ2 W236L pot=i
SMILES,KCNQ2 enhance,KCNQ2 inh,Kir21 conf inh,HEK293 Tl flux,others
CC(C)c1nc2cc(C(=O)N3CCNC(=O)C3c3ccc(F)cc3)ccc2o1 (centres undefined),0.12,i,/,/,
COc1ccc(NC(=O)Cn2c(=O)n(-c3ccc(CC(=O)NCc4ccco4)cc3)c(=O)c3ccccc32)cc1,0.7,i,/,/,
COc1cccc(CC(=O)Nc2ccccc2N2CCCC2)c1,6.1*,i,50%*,i,CHO-K1 ctr=-9;KCNQ1 pot spec=18*;KCNQ2 pot confirm=17*;Kir21 spec=-92;KCNQ2 W236L pot=i
COc1ccc(COc2ccc(S(=O)(=O)N3CCCC3)cc2C(N)=O)cc1F,0.25,i,/,/,
CN1CCC(N(C)C(=O)c2cc(=O)c3ccccc3o2)CC1,/,i,i,i,
CC(C)=CCC/C(C)=C/CC(C)(C)CNCCN1CCNCC1,/,i,i,i,
C=CCN(CC=C)C(=S)NC(=O)c1ccc(OC)c(Br)c1,7.2*,i,i,336%*,CHO-K1 ctr=1.9*;KCNQ1 pot spec=20*;KCNQ2 pot confirm=20*;Kir21 spec=-25;KCNQ2 W236L pot=i
Cc1cc(C)c(NC(=O)CC(=O)c2ccccc2)c(Cl)c1,1.9,i,/,/,
CCN(CC)C(=S)NC(=O)Cc1ccccc1,/,i,/,/,
S=c1nc(-c2ccccc2)[nH]c2ccc(Br)cc12,29*,i,i,i,CHO-K1 ctr=-74;KCNQ1 pot spec=21*;KCNQ2 pot confirm=66*;Kir21 spec=-18;KCNQ2 W236L pot=i
O=C(OCC(=O)N1CCOCC1)c1ccc(Cl)cc1[N+](=O)[O-],/,i,/,/,
Cc1sc2nc(C(C)C)nc(SCC(=O)N3c4ccccc4CC3C)c2c1C (centres undefined),2.4,i,/,/,
CCN(CC)CCCN(C(=O)c1ccccc1C)c1nc(-c2ccc(OC)cc2)cs1,0.81,i,/,/,
CCC(=O)N1CCc2cc(S(=O)(=O)CCC(=O)NCc3cccc(OC)c3)ccc21,0.91,i,/,/,
Cc1ccc(NC(=S)NC(=O)c2cncc(Br)c2)cc1Cl,7.2*,i,i,i,CHO-K1 ctr=0.8*;KCNQ1 pot spec=-8;KCNQ2 pot confirm=-16;Kir21 spec=-38
CC1CCC(C(C)C)C(OC(=O)CSc2nccc(=O)[nH]2)C1 (centres undefined),/,i,/,/,
CCOC(=O)c1c(NC(C)=O)sc2c(OCC(O)CNC(C)(C)C)c(Br)ccc12 (centres undefined),/,i,i,i,
CCOC(=O)NC(=S)Nc1ccc(C(C)(C)C)cc1,10*,i,i,i,CHO-K1 ctr=-11;KCNQ1 pot spec=-13;KCNQ2 pot confirm=26*;Kir21 spec=-37;KCNQ2 W236L pot=i
COc1ccc(N=N/C(=C\O)C(=O)c2cccs2)cc1,/,i,/,/,
COc1cc(C2CC(=O)c3c(O)cc(O)cc3O2)ccc1O (centres undefined),/,i,/,/,
Cc1ncc([N+](=O)[O-])n1S(=O)(=O)c1cc(Cl)ccc1Cl,0.85,i,/,/,

# Compound activity as filed in PubChem BioAssay.
